# Giardia kill = Small Molecules that selectively kill Giardia lamblia: qHTS; Giardia lamblia trophozoite viability; activity change, % at 7.66 µM, hits read low; 0.15% of 340,000 active; in the data active = activity change below about -80%; inconclusive = between about -30% and that limit;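 also: parasites exposed to compound for two days anaerobically before the ATP read; % is scaled to controls: 0 for no effect and ±100 for the full control effect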
#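 Compounds were tested on trophozoites seeded at 100 cells/well and held 48 hrs at 37 deg C anaerobically. An ATP-based luminescent kit measured the remaining live cells.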
# PINK1 expr mod = A Quantitative High throughput Screen to Identify Chemical Modulators of PINK1 Expression | PINK1 immunofluorescence, high-content cytometry, 24 h | Potency, µM (series often up to 76.6 µM), inactives show top-dose activation (PINK1 increase), actives largely listed as activators | 0.2% of 410,000 active | AID 624263, 2012; active = well fitted activation curve with a large enough effect; inconclusive = small, poorly fitted or top-dose-only effect; cell line not stated here; also: potency is read from the fitted curve at half-maximal effect; % of control where 0% means no effect; nearly all actives have a fitted effect of over 65% in size
#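 Readout is PINK1 immunofluorescence, quantified alongside mitochondrial, cell and nuclear markers by laser-scanning microplate cytometry. Cells from a stable line were exposed to compound titrations (5 concentrations) for 24 hours, with CCCP controls.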
# PTHR1 agonist = qHTS for PTHR1 Agonists: Primary Screen. HEK293 GP2 PTHR1 cells, GloSensor cAMP luminescence, 1 h. AID 743266, 2014. 0.075% of 410,000 active. Potency, µM (doses to about 115 µM), inactives show at the top dose activation, usual class: activators. Parathyroid hormone/parathyroid hormone-related peptide receptor (Homo sapiens), Q03431; also: potency is read from the fitted curve at half-maximal effect; nearly all actives have a fitted effect of over 55% in size
#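 HEK-293-derived GP2 cells expressing PTHR1 and a GloSensor cAMP reporter, 3,000/well, plated overnight, given luciferin plus IBMX (each 0.5 mM as added) for 1 h at 37 °C, then compound for 1 h at 37 °C. Luminescence was read after 15 min at room temperature.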
# 12-LOX inh = Primary qHTS assay for inhibitors of human arachidonate 12S-lipoxygenase (ALOX12): Round 2. Polyunsaturated fatty acid lipoxygenase ALOX12 (Homo sapiens), P18054. purified 12hLO, xylenol orange hydroperoxide absorbance. Potency, µM (highest dose often 108 µM), for inactives: at the highest dose activity change, negative = inhibition, actives largely listed as inhibitors. 1.1% of 580,000 active. AID 1671190, 2021; also: potency is read from the fitted curve at half-maximal effect; % is scaled to controls: 0 for no effect and ±100 for the full control effect
# Target sequence (P18054 whole entry, looked up): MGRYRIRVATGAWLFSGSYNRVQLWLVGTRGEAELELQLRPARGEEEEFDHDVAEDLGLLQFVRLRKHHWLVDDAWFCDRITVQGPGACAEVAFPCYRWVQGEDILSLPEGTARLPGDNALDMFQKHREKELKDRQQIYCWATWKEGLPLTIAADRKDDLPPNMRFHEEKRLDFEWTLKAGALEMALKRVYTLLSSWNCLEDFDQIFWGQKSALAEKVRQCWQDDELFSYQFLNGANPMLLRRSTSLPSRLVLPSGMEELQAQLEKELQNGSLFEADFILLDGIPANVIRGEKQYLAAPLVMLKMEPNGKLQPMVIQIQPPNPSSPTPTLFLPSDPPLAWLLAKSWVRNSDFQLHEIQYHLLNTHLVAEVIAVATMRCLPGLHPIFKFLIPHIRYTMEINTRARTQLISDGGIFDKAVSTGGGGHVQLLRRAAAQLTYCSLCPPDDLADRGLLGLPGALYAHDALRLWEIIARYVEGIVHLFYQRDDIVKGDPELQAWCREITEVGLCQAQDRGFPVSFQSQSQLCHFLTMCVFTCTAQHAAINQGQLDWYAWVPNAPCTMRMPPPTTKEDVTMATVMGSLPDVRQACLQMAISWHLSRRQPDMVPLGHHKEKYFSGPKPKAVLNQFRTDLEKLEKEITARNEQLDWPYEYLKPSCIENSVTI
#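 Hydroperoxide product was detected by ferrous iron/xylenol orange as the 573 to 405 nm absorbance ratio. Arachidonic acid at 40 uM (final) was turned over for 30 min at room temperature by 150 nM human 12hLO, pH 7.0 Hepes buffer, after 15 min compound preincubation.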
# ERG-DNA inh = qHTS for Small Molecule Inhibitors of the ERG Ets/DNA interaction. 0.028% of 370,000 active. fluorescence polarization, His-ERG Ets domain / labelled DNA. AID 624246, 2012. Potency, µM (series often up to 76.9 µM), for inactives: at the highest dose FP activity, negative = inhibition, hits mostly inhibitors; active = well fitted inhibition curve with a large enough effect in the polarisation, with a control signal flat; inconclusive = small, poorly fitted or top-dose-only effect, or effect the other way, or a change in a side signal; inactive = no such curve, though single readings can be large or run the other way; the % refers to the polarisation;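 also: polarization taken with two DNA probes labelled with fluorescein and Texas red; potency is read from the fitted curve at half-maximal effect; % of control where 0% means no effect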
#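 His-tagged ERG Ets domain (1 uM in the protein solution; 300mM KCl, 50mM Tris-HCl, 1mM EDTA, 1mM DTT, pH 7.5) received compound, then a probe mix of 5 nM fluorescein-DNA and 100nM Texas-615-DNA. Fluorescence polarization was read for both dyes.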
# miR-21 reporter = qHTS Assay for Modulators of miRNAs and/orActivators of miR-21 | HeLa miR-21 FLuc reporter, luciferase, 48 h | Potency, µM (titrated, usually from 38.3 µM), for inactives: at the top dose activity change, positive = activation, usual class: activators | 340,000 tested, under 10 active | AID 2288, 2010;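 also: % of control where 0% means no effect; miR-21 action dims this reporter so a rising signal means less miR-21 action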
#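 HeLa cells endogenously expressing miR-21, stably carrying CMV-driven firefly luciferase with a downstream miR-21 binding site, 2000 cells/well. Titrations up to approximately 40 uM, 48 hours; luciferase luminescence read.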
# Active calls of the source: *; i = inactive; u = inconclusive; x = no result shown; [ ] = another dose, or the depositor's remark. Rows were chosen to be rich in hits. Some 1.3% of all compounds tested hit in one or more screens of this group. Unless noted, calls follow the shape of the dose curve; as a rule, active = well fitted curve in the direction sought with a large enough effect; inconclusive = small, poorly fitted or top-dose-only effect, or another doubt; inactive = no such curve, though single readings can be large; an effect the other way counts as inactive or inconclusive.
SMILES,Giardia kill,PINK1 expr mod,PTHR1 agonist,12-LOX inh,ERG-DNA inh,miR-21 reporter
Nc1nc2c(s1)C(c1cccc(F)c1F)CC(=O)N2 (stereo not given),x,x,x,15.8µM*,x,x
CCc1ccc(/C=C2\CCc3ccccc3C2=O)cc1,x,x,x,-1.5%,x,x
N#C/C(=N\Nc1ccc(S(=O)(=O)N2CCc3ccccc32)cc1)C(N)=S,-1.3,u,-42.1%,15.8µM*,-11.1%,14.2%
CN1[C@@H](CCC(=O)N2CCCC2)CNC(=O)[C@@H]2[C@H]1CCN2Cc1ccccc1,x,x,x,11.8%[176 µM],x,x
Clc1ccc(N/N=C/c2cccc(/C=N/Nc3ccc(Cl)c(Cl)c3)c2)cc1Cl,x,x,x,0.708µM*,x,x
COc1cccc2c(N/N=C/c3ccc(O)c(O)c3)cc(C)nc12,-5.0,0.4%,-11.8%,20µM*,23.7%,-40.6%
CCN=C(NCC)SC1CC(=O)N(c2cccc(OCC)c2)C1=O (stereo not given),-7.7,2.8%,6.3%[57.5 µM],372.1%,-2.1%,0.6%
Clc1ccc(N/N=C/c2ccccc2)cc1Cl,x,x,x,2.24µM*,x,x
Cn1cnnc1-c1ccc(NS(=O)(=O)c2ccc3c(c2)CCC3)cc1,x,x,x,28.2µM*,x,x
NC1=NC(=O)/C(=C/c2ccc(-c3ccc(S(N)(=O)=O)cc3)o2)S1,-12.1,31.6µM*,-1.8%,-27.0%,-7.9%,-4.2%
CCN(CC)c1ccc(NC(=O)c2ccccc2F)cc1S(=O)(=O)Nc1ccccc1OC,-2.2,0.2%,i,u,-2.8%,-1.2%
NC(=O)c1cc(-c2csc(NCCc3ccccc3)n2)ccc1O,-15.7,0.3%,i,31.6µM*,-4.8%,-13.2%
CCc1cc2c(=O)c(-c3nc4ccccc4n3C)coc2c(CN2CCCC(C)C2)c1O (stereo not given),3.1,2.0%,i,17.8%,1.0%,6.7%
O=C(C(=O)N1CCN(S(=O)(=O)c2ccc(C(F)(F)F)cc2)CC1)c1cccc(C(F)(F)F)c1,x,x,x,-4.0%,x,x
CCCCc1ccc(/C=C(\C#N)C(N)=S)s1,-13.9,5.9%,i,39.8µM*,-3.1%,2.8%
COc1ccc2c3c(ccc2c1)C(=O)/C(=C/O)CC3,10.6,-4.0%,-36.3%,25.1µM*,-9.2%,x
CC(=O)Oc1cccc(/C=C2\Sc3ccccc3C2=O)c1,0.4,7.1%,-40.0%,u,6.3%,0.6%
Cc1cc(C)c2c(c1)NC(C(=O)O)C1CC=CC21 (stereo not given),-15.9,0.2%,-11.1%,7.94µM*,28.6%,0.1%
COc1ccc(C)cc1Nc1n[n+](-c2ccccc2)c(-c2ccc(C(=O)O)cc2)s1,6.8,0.1%,-11.3%,17.8µM*,-9.3%,-1.3%
CCOc1cccc(C(=O)NC(=S)Nc2ccc3c(c2)OCCO3)c1,-12.6,1.3%,-32.2%,15.8µM*,-5.9%,-50.9%
Cc1ccc(S(=O)(=O)N2CCCN(S(=O)(=O)c3ccc(C(F)(F)F)cc3)CC2)cc1,-12.2,17.8%[38.3 µM],-25.7%,-24.7%,0.2%,-2.7%
COc1cc([N+](=O)[O-])ccc1NC(=S)Nc1cc(C(=O)OC(C)C)cc(C(=O)OC(C)C)c1,-7.4,15.8µM*,-9.3%,u,5.6%,-13.5%
CC(CO)NS(=O)(=O)c1ccc(Br)cc1F (stereo not given),15.9,2.6%,-1.9%,-6.3%,-2.7%,x
COc1cc(C)cc(C(=O)O)c1C1=C(O)c2cccc(O)c2C(=O)C1=O,9.9,0.1%,-7.7%,14.8%,6.8%,5.4%
Cc1ccc(S(=O)(=O)N(CC(=O)NCCSCc2ccco2)c2cc(C)ccc2C)cc1,-3.1,-0.7%,-30.1%,39.8µM*,-12.0%,x
